The values below come from the supplement of paper PMC6953052.

In all, about 1,700 compounds were measured (“fraction of GFP-LC3-positive cells (≥5 vesicles/cell)”: median about 0.43, highest 2% from about 0.81 on). Many of the other results were omitted from the sample, so the highest values are more common in it than they were.

In the assay the test system is CbCln3 Δex7/8/Δex7/8 GFP-LC3 cerebellar neuronal cells. In words: fraction of GFP-LC3-positive cells (≥5 vesicles/cell); higher = more autophagosome accumulation. The essentials: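 By pin transfer, ~50 nL of compound in DMSO went in duplicate into 384-well plates holding 2 × 10^3 wild-type or mutant CbCln3 cerebellar cells per well that stably express GFP-LC3, followed by 24 h at 33 °C. The final 30 min included Hoechst 33342 and LysoTracker Red, and then came 3.2% PFA fixation and 10× imaging of three fields per well. Each value gives the fraction of cells above a vesicle threshold, averaged across duplicates, with CellProfiler counting GFP-LC3 vesicles and out-of-focus images left out. The threshold is 5 or more vesicles per cell.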
With `COc1c(C=O)c(O)cc2c1C(=O)c1ccccc1C2=O` [damnacanthal], the “fraction of GFP-LC3-positive cells” value is 0.173.
For the molecule `O.Oc1cc(O)c2c(c1)OC(c1ccc(O)c(O)c1)C(O)C2` (racemic) [Catechin-(+,-) hydrate], the “fraction of GFP-LC3-positive cells” value is 0.337.
On to `CC/C=C\C[C@H](O)/C=C/C=C\C/C=C\C/C=C\CCCC(=O)O`, for which the “fraction of GFP-LC3-positive cells” value was determined as 0.434.
On to `CCCCCCCC/C=C/CCCCCCCCC(=O)O` [10(Z)-Nonadecenoic acid], for which the “fraction of GFP-LC3-positive cells” value was 0.551.
The result for `CCCCCCCC/C=C/CCCCCCCCC(=O)O` [10(E)-Nonadecenoic acid] reads 0.516; that for `NC[C@H]1O[C@H](O[C@H]2[C@H](O)[C@@H](O[C@H]3O[C@H](CO)[C@@H](O)[C@H](N)[C@H]3O)[C@H](N)C[C@@H]2N)[C@H](N)C[C@@H]1O` [Tobramycin], 0.5; that for `COc1cc(N)c(Cl)cc1C(=O)NC1CCN(Cc2ccccc2)CC1.O=C(O)/C=C\C(=O)O` [Clebopride maleate], 0.506.
With `CC(C(O)c1ccc(O)cc1)N1CCC(Cc2ccccc2)CC1.O=C(O)C(O)C(O)C(=O)O` (stereo unspecified) [Ifenprodil tartrate], the “fraction of GFP-LC3-positive cells” value came out at 0.481.
As to `Cl.Fc1ccc([C@@H]2CCNC[C@H]2COc2ccc3c(c2)OCO3)cc1` [Paroxetine Hydrochloride], the “fraction of GFP-LC3-positive cells” value was 0.5.
The result for `Nc1ccc(S(=O)(=O)Nc2ccc(Cl)nn2)cc1` [Sulfachloropyridazine] reads 0.368.
Consider `CC1CNc2c(cccc2S(=O)(=O)N[C@@H](CCCNC(=N)N)C(=O)N2CC[C@@H](C)C[C@@H]2C(=O)O)C1` (stereo partly specified) [Argatroban], for which the “fraction of GFP-LC3-positive cells” value turned out to be 0.486.
The result for `CCCCC[C@H](O)/C=C/C=C/C=C/[C@@H](O)C/C=C\CCCC(=O)O` [8(S),15(S)-DiHETE all trans] reads 0.456; that for `CCN(CC)CCOC(=O)c1ccc(N)cc1.Cl` [Procaine hydrochloride], 0.483.
The result for `C[C@]12C=CC(=O)C=C1CC[C@@H]1[C@@H]2[C@@H](O)C[C@@]2(C)[C@H]1CC[C@]2(O)C(=O)CO` [Prednisolone] reads 0.183.
Turning to `CCCCOc1ccc(C(=O)CCN2CCCCC2)cc1.Cl` [Dyclonine hydrochloride], the “fraction of GFP-LC3-positive cells” value was 0.322.
The result for `NC(=O)c1cc[n+](CC2=C(C(=O)[O-])N3C(=O)[C@@H](NC(=O)[C@@H](c4ccccc4)S(=O)(=O)[O-])[C@H]3SC2)cc1.[Na+]` [Cefsulodin sodium salt] reads 0.367.
The result for `CC1(C)[C@@H](OC(=O)CCC(=O)[O-])CC[C@]2(C)[C@H]3C(=O)C=C4[C@@H]5C[C@@](C)(C(=O)[O-])CC[C@]5(C)CC[C@@]4(C)[C@]3(C)CC[C@@H]12.[Na+].[Na+]` [Carbenoxolone disodium salt] reads 0.269.
The same measure for `CCCCCCCCCCCCCCCC(=O)NCCc1ccc(O)c(O)c1` [Palmitoyl dopamine]: 0.456.
With `CCCCc1ccc2[nH]c(NC(=O)OC)nc2c1` [Parbendazole], the “fraction of GFP-LC3-positive cells” value was 0.927.
Consider `COC(=O)Nc1nc2cc(SC(C)C)ccc2[nH]1` [Methiazole], for which the “fraction of GFP-LC3-positive cells” value was 0.836.
The result for `CCCSc1ccc2[nH]c(NC(=O)OC)nc2c1` [Albendazole] reads 0.899; that for `COC(=O)Nc1nc2cc(Sc3ccccc3)ccc2[nH]1` [Fenbendazole], 0.648; that for `CCCCCCCCCCCCCCCCCCc1ccc(C(=O)/C=C/C(=O)O)cc1`, 0.48.
With `NCc1ccccc1CC(=O)N[C@@H]1C(=O)N2C(C(=O)O)=C(CSc3nnnn3CC(=O)O)CS[C@H]12` [Ceforanide], the “fraction of GFP-LC3-positive cells” value came out at 0.519.
As to `CC1CCc2cc(F)cc3c(=O)c(C(=O)O)cn1c23` (stereo unspecified) [Flumequine], the “fraction of GFP-LC3-positive cells” value was determined as 0.273.
Regarding `CC1/C=C/C=C/CC/C=C/C=C/C=C/C=C/C(O[C@@H]2O[C@H](C)[C@@H](O)[C@H](N)[C@@H]2O)CC(O)C(C(=O)O)C(O)CC(=O)CC(O)C(O)CCC(O)CC(O)CC(O)CC(=O)OC(C)C(C)C1O` (stereo partly specified) [Nystatine], the “fraction of GFP-LC3-positive cells” value turned out to be 0.294.
The same measure for `CC(=O)OCOC(=O)CN(CC(=O)OCOC(C)=O)c1ccccc1OCCOc1ccccc1N(CC(=O)OCOC(C)=O)CC(=O)OCOC(C)=O`: 0.851; for `CC(=O)Oc1ccccc1C(=O)Oc1ccccc1C(=O)O` [Acetylsalicylsalicylic acid]: 0.354.
For the molecule `COc1cc2nc(N3CCN(C(=O)c4ccco4)CC3)nc(N)c2cc1OC.Cl` [Prazosin hydrochloride], the “fraction of GFP-LC3-positive cells” value was found to be 0.669.
The same measure for `COc1cc2nc(N3CCN(C(=O)C4CCCO4)CC3)nc(N)c2cc1OC.Cl` (stereo unspecified) [Terazosin hydrochloride]: 0.396; for `COc1cc2nc(N3CCN(C(=O)c4ccco4)CC3)nc(N)c2cc1OC` [prazocin]: 0.931; for `CCCCC/C=C\C/C=C\C=C\[C@@H](O)C/C=C\CCCC(=O)O`: 0.479.
The same measure for `Nc1nc2c(ncn2COCCO)c(=O)[nH]1` [Acyclovir]: 0.421; for `CCCOc1ccccc1-c1nc2[nH]nnc2c(=O)[nH]1` [zaprinast]: 0.222; for `Nc1nc2[nH]nnc2c(=O)[nH]1` [Azaguanine-8]: 0.845.
The result for `CN(C)CCOC(c1ccccc1)c1ccccc1.Cl` [Diphenhydramine hydrochloride] reads 0.531; that for `CCCCC[C@H](O)/C=C/C=C\C/C=C\CCCCC(=O)O`, 0.403; that for `CCCCC(CC)CNC(=N)NC(=N)NCCCCCCNC(=N)NC(=N)NCC(CC)CCCC.Cl.Cl` (stereo unspecified) [Alexidine dihydrochloride], 0.537.
For the molecule `CCCNC(C)C(=O)Nc1ccccc1C.Cl` (stereo unspecified) [Prilocaine hydrochloride], the “fraction of GFP-LC3-positive cells” value was 0.359.
The result for `C=CCOc1ccccc1OCC(O)CNC(C)C.Cl` (stereo unspecified) [Oxprenolol hydrochloride] reads 0.366; that for `Cl.OCCN1CCN(CC/C=C2/c3ccccc3Sc3ccc(Cl)cc32)CC1` [Zuclopenthixol hydrochloride], 0.542.
The result for `O=c1cc(-c2ccc(O)cc2)oc2cc(O)cc(O)c12` [Apigenin] reads 0.432; that for `CCCCCC(=O)/C=C/[C@H]1[C@H](O)CC(=O)[C@@H]1C/C=C\CCCC(=O)O` [15-Keto-prostaglandin E2], 0.471.
The same measure for `NS(=O)(=O)c1cc2c(cc1Cl)N=C(CSCc1ccccc1)NS2(=O)=O` [Benzthiazide]: 0.293.
For `CS(=O)(=O)Nc1ccc([N+](=O)[O-])cc1Oc1ccccc1` [Nimesulide], the “fraction of GFP-LC3-positive cells” value amounted to 0.391.
The result for `CC(C)NC[C@H](O)c1ccc(O)c(O)c1.Cl` [(-)-Isoproterenol hydrochloride] reads 0.349.
